Each structure is given as a SMILES string. Compounds without any hit were thinned out: in the full panel of roughly 83,000, 20% have a hit.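 Percent growth is the endpoint: 0 to 100 indicates growth inhibition (40 means 60% inhibition), 0 means no net growth, and negative values indicate cell death.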 Values without a mark were called inactive. Calls of active or inactive are those of the source. The calls were made as follows: active = growth percent below 10; inactive = the rest.

This is an account of results in PubChem BioAssay (NCI).

What all share (test): NCI-60 one-dose screen, 48 h (100 = growth as untreated, 0 = no growth, -100 = all killed)
The subject of one experiment is SR leukemia. To be noted: 10 µM unless noted.
Another experiment relates to RPMI-8226 leukemia. The settings on record: 10 µM unless noted.
The next experiment deals with OVCAR-8 ovarian. The settings on record: 10 µM unless noted.
Another experiment has as its system OVCAR-5 ovarian. To be noted: 10 µM unless noted.
For a further experiment, the system named is OVCAR-4 ovarian. The settings on record: 10 µM unless noted.
The next experiment relates to SK-OV-3 ovarian. To be noted: 10 µM unless noted.
A further experiment has as its system IGROV1 ovarian. The settings on record: 10 µM unless noted.
In the next experiment the test system is OVCAR-3 ovarian. The settings on record: 10 µM unless noted.
Another experiment relates to NCI/ADR-RES ovarian. To be noted: 10 µM unless noted.
For another experiment, the system named is T-47D breast. The settings on record: 10 µM unless noted.
The next experiment concerns BT-549 breast. The settings on record: 10 µM unless noted.
A further experiment deals with MDA-MB-435 melanoma. To be noted: 10 µM unless noted.
For a further experiment, the system named is SW-620 colon. To be noted: 10 µM unless noted.
Another experiment has as its system MCF7 breast. To be noted: 10 µM unless noted.
The test system of the next experiment is HCT-116 colon. The settings on record: 10 µM unless noted.
The test system of a further experiment is HCC-2998 colon. The settings on record: 10 µM.
In another experiment the test system is KM12 colon. The settings on record: 10 µM unless noted.

On to `COc1c(OCCCN2CCOCC2)ccc2c3n(c(=NC(=O)c4cnc(N)nc4)nc12)CCN3`, for which the growth with SR leukemia was 5.24% (active); in the experiment with RPMI-8226 leukemia, 11.3%; in the experiment on OVCAR-8 ovarian, 15.7%; with OVCAR-5 ovarian it was 14%; in the experiment on OVCAR-4 ovarian, 7.97% (active); in the experiment with SK-OV-3 ovarian, -31.8% (active). The growth was -22% (active) in the experiment with IGROV1 ovarian; 4.64% (active) in the experiment on OVCAR-3 ovarian; 22.7% with NCI/ADR-RES ovarian; -24% (active) in the experiment on T-47D breast; -5.84% (active) in the experiment with BT-549 breast; 4.22% (active) with MDA-MB-435 melanoma. Moreover, the growth with SW-620 colon is 20.5%; with MCF7 breast it was 11.9%; in the experiment on HCT-116 colon, 13.8%; in the experiment on HCC-2998 colon, -15.7% (active); in the experiment on KM12 colon, -2.1% (active).

For `COc1cc(Nc2ncc(F)c(Nc3ccc4c(n3)NC(=O)C(C)(C)O4)n2)cc(OC)c1OC`, the growth in the experiment with SR leukemia is 38.5%; with RPMI-8226 leukemia, 71.8%; in the experiment on OVCAR-8 ovarian, 67.3%; in the experiment on OVCAR-5 ovarian it was 24.1%; in the experiment with OVCAR-4 ovarian, 73.8%; with SK-OV-3 ovarian it was 21.8%. The growth is -9.34% (active) in the experiment on IGROV1 ovarian; 63.4% with OVCAR-3 ovarian; 59.1% in the experiment on NCI/ADR-RES ovarian; 39% in the experiment with T-47D breast; 34.1% in the experiment on BT-549 breast; 51.2% in the experiment on MDA-MB-435 melanoma. Further, the growth was 59.5% in the experiment with SW-620 colon; 41.5% in the experiment with MCF7 breast; 59.3% in the experiment with HCT-116 colon; 100% in the experiment on HCC-2998 colon; 12.3% in the experiment on KM12 colon.

As to `CO[C@H]1C[C@@H]2CC[C@@H](C)[C@@](O)(O2)C(=O)C(=O)N2CCCC[C@H]2C(=O)O[C@H]([C@H](C)C[C@@H]2CC[C@@H](OCCO)[C@H](OC)C2)CC(=O)[C@H](C)/C=C(\C)[C@@H](O)[C@H](OC)C(=O)[C@H](C)C[C@H](C)\C=C/C=C/C=C/1C`, the growth in the experiment on SR leukemia was 11.3%; with RPMI-8226 leukemia, 35.6%; with OVCAR-8 ovarian, 40.9%; in the experiment on OVCAR-5 ovarian, 50.8%; in the experiment with OVCAR-4 ovarian, 26.8%; in the experiment on SK-OV-3 ovarian, 35%. The growth in the experiment on IGROV1 ovarian is 16.3%; in the experiment with OVCAR-3 ovarian, 63.4%; with NCI/ADR-RES ovarian, 57.7%; in the experiment with T-47D breast it was 7.51% (active); with BT-549 breast it was 42.3%; in the experiment on MDA-MB-435 melanoma it was 56.4%. The growth in the experiment on SW-620 colon is 53.7%; with MCF7 breast, 35.8%; in the experiment with HCT-116 colon, 64.3%; in the experiment with HCC-2998 colon it was 66%; with KM12 colon it was 55.3%.

Consider `O=C(Cc1ccc(/C=C/C(=O)c2ncc[nH]2)cc1)Nc1ccc(Br)cc1`, for which the growth in the experiment with SR leukemia is 5.06% (active); in the experiment on RPMI-8226 leukemia, -13.3% (active); with OVCAR-8 ovarian it was 6.77% (active); in the experiment with OVCAR-5 ovarian it was 18.7%; in the experiment on OVCAR-4 ovarian, 46.4%; in the experiment with SK-OV-3 ovarian, 70.2%. The growth was 8.48% (active) with IGROV1 ovarian; 9.63% (active) in the experiment with OVCAR-3 ovarian; 13.4% in the experiment on NCI/ADR-RES ovarian; 17.5% in the experiment with T-47D breast; 20.5% in the experiment on BT-549 breast; 43.5% in the experiment with MDA-MB-435 melanoma. Also, the growth is 2.37% (active) in the experiment on SW-620 colon; 11.8% in the experiment on MCF7 breast; -40.2% (active) in the experiment with HCT-116 colon; 78.6% in the experiment with HCC-2998 colon; -43.3% (active) in the experiment on KM12 colon.

Turning to `S=C(NCc1ccc2c(c1)OCO2)N1CCN(c2ncnc3c2oc2ccccc23)CC1`, the growth was 14.8% in the experiment with SR leukemia; 21.3% in the experiment with RPMI-8226 leukemia; 24.8% in the experiment on OVCAR-8 ovarian; 62.1% in the experiment on OVCAR-5 ovarian; 14.1% in the experiment with OVCAR-4 ovarian; 35.6% with SK-OV-3 ovarian. In addition, the growth in the experiment on IGROV1 ovarian is 33.4%; in the experiment with OVCAR-3 ovarian, 30.9%; with NCI/ADR-RES ovarian it was 28.3%; in the experiment with T-47D breast, 1.12% (active); with BT-549 breast, 32.3%; with MDA-MB-435 melanoma it was 19.3%. For the same compound, the growth was 40.9% with SW-620 colon; 18.7% in the experiment with MCF7 breast; 34.3% in the experiment on HCT-116 colon; 57.4% in the experiment with HCC-2998 colon; 45.2% in the experiment on KM12 colon.

For the compound `Cc1ccc(NC(=O)c2ccc(CN3CCN(C)CC3)cc2)cc1Nc1nc(-c2cccnc2)cs1`, the growth in the experiment on SR leukemia was -3.75% (active); in the experiment on RPMI-8226 leukemia, 13.2%; in the experiment with OVCAR-8 ovarian, 34.5%; in the experiment on OVCAR-5 ovarian, 98.7%; in the experiment on OVCAR-4 ovarian it was 62.6%; in the experiment with SK-OV-3 ovarian, 75.3%. The growth in the experiment with IGROV1 ovarian was 62.3%; in the experiment with OVCAR-3 ovarian, 79.6%; in the experiment on NCI/ADR-RES ovarian, 55.7%; with T-47D breast it was -9.37% (active); in the experiment with BT-549 breast, 41.2%; with MDA-MB-435 melanoma, 45.4%. Also, the growth was 42.1% in the experiment on SW-620 colon; 28.5% in the experiment with MCF7 breast; 18.1% in the experiment on HCT-116 colon; 68.3% with HCC-2998 colon; 51.7% with KM12 colon.

For the compound `COc1cc2c(Nc3ccc(Br)cc3F)ncnc2cc1OCC1CCN(C)CC1`, the growth is -6.08% (active) in the experiment with SR leukemia; 26.8% with RPMI-8226 leukemia; 27.6% in the experiment with OVCAR-8 ovarian; 34.8% with OVCAR-5 ovarian; 36.4% with OVCAR-4 ovarian; -5.59% (active) in the experiment with SK-OV-3 ovarian. In addition, the growth in the experiment on IGROV1 ovarian is -21.9% (active); in the experiment with OVCAR-3 ovarian, 42.4%; in the experiment with NCI/ADR-RES ovarian, 30.3%; in the experiment on T-47D breast, -22.9% (active); in the experiment on BT-549 breast, 42.9%; in the experiment with MDA-MB-435 melanoma it was -42.8% (active). Also, the growth in the experiment on SW-620 colon was 31.8%; with MCF7 breast it was 31.3%; with HCT-116 colon it was 24.3%; with HCC-2998 colon it was 19.3%; in the experiment on KM12 colon it was 38.1%.

Turning to `CCS(=O)(=O)N1CCN(c2ccc(Nc3ncc(C(N)=O)c(NC4CC4)n3)cc2)CC1`, the growth was 48.9% in the experiment with SR leukemia; 62.2% with RPMI-8226 leukemia; 89% in the experiment with OVCAR-8 ovarian; 86.7% in the experiment with OVCAR-5 ovarian; 111% in the experiment with OVCAR-4 ovarian; 80.7% in the experiment with SK-OV-3 ovarian. For the same compound, the growth was 77.4% in the experiment on IGROV1 ovarian; 90.2% in the experiment on OVCAR-3 ovarian; 101% with NCI/ADR-RES ovarian; 99.1% in the experiment on T-47D breast; 67% in the experiment with BT-549 breast; 68.7% with MDA-MB-435 melanoma. For the same compound, the growth in the experiment with SW-620 colon is 60.1%; in the experiment with MCF7 breast, 68.5%; in the experiment on HCT-116 colon it was 49.2%; in the experiment with HCC-2998 colon, 98.3%; with KM12 colon, 24.5%.
